CIT2-GFP yeast: alters CIT2-GFP fluorescence in TOR pathway yeast screen. S. cerevisiae CIT2-GFP strain, flow cytometry, 3 h; 100 means same as DMSO wells. AID 2029. GFP response vs DMSO, % at 10 µM. 320,000 compounds, 0.065% hits;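 active means GFP response relative to DMSO above a set limit, near the screen mean plus 3 SD, cut at about 150% in these data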;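 further: ratio of well median GFP fluorescence to mean of DMSO wells on the plate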
AGP1-GFP MLPCN: yeast TOR pathway AGP1-GFP modulation; 320,000 compounds, 0.02% hits; S. cerevisiae AGP1-GFP multiplex flow cytometry, 3 h; GFP as percent of DMSO wells; AID 2066; GFP response vs DMSO, % at 10 µM;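 active means GFP response relative to DMSO above a set limit, near screen average plus 3 SD, cut at about 150% in these data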;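 further: median GFP channel fluorescence of the gated AGP1 strain per well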
LAP4 TOR yeast: alters LAP4-GFP fluorescence in TOR pathway yeast screen. S. cerevisiae LAP4-GFP multiplex, flow cytometry GFP, 3 h; median GFP as percent of DMSO wells. 320,000 compounds, 0.34% hits. GFP response vs DMSO, % at 10 µM. AID 2023;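 active means GFP response vs DMSO above a set limit, about the screen mean plus 3 SD, cut at about 150% in these data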
MEP2 TOR yeast: yeast TOR pathway MEP2-GFP modulation. GFP response vs DMSO, % at 10 µM. S. cerevisiae MEP2-GFP strain, flow cytometry GFP, 3 h; 100% = DMSO control level. 330,000 compounds, 0.51% hits;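 active means GFP response versus DMSO above a set limit, roughly screen mean plus 3 SD, cut at about 180% in these data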;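 further: median GFP fluorescence of the barcode-gated MEP2-GFP cells per well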
RPL19A-GFP yeast: yeast TOR pathway RPL19A-GFP modulation; percent response vs DMSO, % at 10 µM; 330,000 compounds, 0.3% hits; S. cerevisiae RPL19A-GFP strain, flow cytometry, 3 h; stronger effect = lower value;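 active means percent response vs DMSO below 50%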;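 further: median channel GFP fluorescence of the barcoded RPL19A-GFP strain; lower means less RPL19A-GFP as with rapamycin TOR inhibition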
LAP4 cherry2: yeast LAP4-GFP modulation, second cherry pick | 590 compounds, 20% hits | S. cerevisiae LAP4-GFP strain, flow cytometry GFP, 3 h | GFP response vs DMSO, % at 10 µM | shares compounds with LAP4 TOR yeast | AID 2621;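 active means GFP signal as percent of the solvent control above about 150%, meaning raised reporter expression, limit read from the data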
MEP2-GFP pick2: second confirmation of modulators of TOR reporter MEP2-GFP in yeast; shares compounds with LAP4 TOR yeast; S. cerevisiae MEP2-GFP strain, flow cytometry GFP, 3 h; GFP response vs DMSO, % at 10 µM; 590 compounds, 10% hits; AID 2622;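 active means GFP signal above 150% of the solvent control wells, that is a rise of more than half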;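 further: median channel GFP fluorescence of all gated yeast cells per well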
RPL19A-GFP pick2: reconfirmed modulator of RPL19A-GFP TOR reporter in yeast. shares compounds with LAP4 TOR yeast. S. cerevisiae RPL19A-GFP strain, flow cytometry GFP, 3 h; stronger effect = lower value; 100% means same as DMSO wells. GFP response vs DMSO, % at 10 µM. 590 compounds, 3% hits. AID 2623;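 active means under 65% GFP response relative to DMSO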;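 further: median GFP channel fluorescence per well over the all cells gate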
CIT2 GFP CP2: yeast CIT2-GFP TOR reporter modulation, second cherry pick | shares compounds with LAP4 TOR yeast | S. cerevisiae CIT2-GFP strain, flow cytometry GFP, 3 h; DMSO control wells read 100% | GFP response vs DMSO, % at 10 µM | 590 compounds, 8% hits | AID 2624;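 active means GFP response vs DMSO above about 150%, limit read from the data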;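 further: median green fluorescence per well over all gated yeast cells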
AGP1 GFP CP2: yeast AGP1-GFP TOR reporter modulation, second cherry pick. 590 tested, under 10 active. AID 2643. S. cerevisiae AGP1-GFP strain, flow cytometry GFP, 3 h. shares compounds with LAP4 TOR yeast. percent response vs DMSO, % at 10 µM;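 active means over 150 percent of DMSO response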;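 further: median GFP channel fluorescence over all cells without mother daughter split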
s288c autofluor: compound is autofluorescent in yeast s288c cells | shares compounds with LAP4 TOR yeast | S. cerevisiae s288c, 520 nm autofluorescence, flow cytometry, 3 h; stronger effect = higher value; zero means same as solvent-only cells | fluorescence change (kMESF span) at 33 µM | 610 tested, under 10 active;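 active means fluorescence span over the dose series, or activity score, above about 33, limit read from the data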
s288c autofl DR: yeast s288c autofluorescence artifact in dose response | shares compounds with LAP4 TOR yeast | S. cerevisiae s288c parental, compound autofluorescence, flow cytometry, 3 h | fluorescence change (span) at 33 µM | 110 tested, under 10 active | AID 488829;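 active means fluorescence change span, or the activity score built from it, above 25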
TORC1 bypass gr: compounds blocking wildtype yeast growth but not TORC1 bypass cells; shares compounds with LAP4 TOR yeast; S. cerevisiae BY4741 spot growth rating, 48-72 h; stronger effect = lower value; growth rating (0-3) at 30 µM; 120 tested, under 10 active; AID 504456;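 active means growth rating at most 1 for wild type yeast while the TORC1 bypass strain still grows fully, rated 3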
Of the large screens only hits and unclear results are named; the others gave an inactive call (follow-up assays come after a bar, where shown). Only some compounds are listed: those with a hit (about 0.92% of all), similar ones and a draw of the others.

Cc1ccc2[nH]cc(C(=O)CN3CCN(c4ccccn4)CC3)c2c1	none | LAP4 cherry2 inactive | MEP2-GFP pick2 inactive | RPL19A-GFP pick2 inactive | CIT2 GFP CP2 inactive | AGP1 GFP CP2 inactive
CCN(C(=O)COC(=O)c1ccccc1SCC(=O)NC1CCCCCCC1)C1CCS(=O)(=O)C1 (configuration not stated)	none
CC(NC(=O)c1ccccc1F)C12CC3CC(CC(C3)C1)C2 (configuration not stated)	LAP4 TOR yeast 158.0 | LAP4 cherry2 inactive | MEP2-GFP pick2 inactive | RPL19A-GFP pick2 inactive | CIT2 GFP CP2 inactive | AGP1 GFP CP2 inactive
O=C(Oc1c(Cl)cc(Cl)c2cccnc12)c1cccs1	LAP4 TOR yeast 221.8 | LAP4 cherry2 201.4 | MEP2-GFP pick2 inactive | RPL19A-GFP pick2 inactive | CIT2 GFP CP2 inactive | AGP1 GFP CP2 inactive | s288c autofluor inactive
Oc1c(Br)cc(Br)cc1C=Nc1ccc2c(c1)OCO2	LAP4 TOR yeast 151.6 | s288c autofluor inactive
C#CCOCCOCCOCCNc1nc(N2CCN(C(=O)CCCCCCCCCCNC(=O)Cn3cc(CCCCCN)nn3)CC2)nc(N2CCN(C(=O)CCCCCCCCCCNC(=O)Cn3cc(CCCCCN)nn3)CC2)n1	LAP4 TOR yeast 152 | LAP4 cherry2 inactive | MEP2-GFP pick2 inactive | RPL19A-GFP pick2 inactive | CIT2 GFP CP2 inactive | AGP1 GFP CP2 inactive
O=C1C(Cl)=C(NCCc2ccccc2)C(=O)N1CCc1ccccc1	none | s288c autofluor inactive
CCCCc1ccc(NC(=O)CC(C)=O)cc1	none | LAP4 cherry2 inactive | MEP2-GFP pick2 175 | RPL19A-GFP pick2 inactive | CIT2 GFP CP2 152 | AGP1 GFP CP2 inactive | s288c autofluor inactive
CCOc1ccc(S(=O)(=O)NCC2CCCO2)c2cccnc12 (configuration not stated)	none
CCCN(CC(=O)Nc1ccccc1C)C(=O)c1ccc(-c2ccc([N+](=O)[O-])cc2)o1	LAP4 TOR yeast 196, MEP2 TOR yeast 609 | LAP4 cherry2 inactive | MEP2-GFP pick2 inactive | RPL19A-GFP pick2 inactive | CIT2 GFP CP2 inactive | AGP1 GFP CP2 inactive
COc1ccc(CC(=O)Oc2ccccc2Cl)cc1S(=O)(=O)N1CCOCC1	none
COc1ccc(N2C(=O)C(Cl)=C(Oc3cccc(OC)c3)C2=O)cc1	LAP4 TOR yeast 197.5 | s288c autofluor inactive
COc1ccc(C(=O)c2ccccc2)c(OCC(=O)NC2CC2)c1	none | LAP4 cherry2 inactive | MEP2-GFP pick2 inactive | RPL19A-GFP pick2 inactive | CIT2 GFP CP2 inactive | AGP1 GFP CP2 inactive
O=C1/C(=C\c2ccc(O)c(O)c2)SC(=S)N1Cc1ccccc1	CIT2-GFP yeast 202.7, LAP4 TOR yeast 218.9, MEP2 TOR yeast 408.7 | s288c autofluor 33.1
O=C(O)C1CC=CCC1C(=O)N1CCN(c2nc(-c3ccccc3)c3ccccc3n2)CC1 (configuration not stated)	CIT2-GFP yeast inconclusive
Cc1ccccc1[C@]1(C)ON(c2ccccc2C(F)(F)F)C1=O	none | LAP4 cherry2 inactive | MEP2-GFP pick2 inactive | RPL19A-GFP pick2 inactive | CIT2 GFP CP2 inactive | AGP1 GFP CP2 inactive | s288c autofluor inactive
CN1CCN(C(=O)c2cc(COc3c(F)cccc3F)on2)CC1c1ccccc1 (configuration not stated)	LAP4 TOR yeast 158 | LAP4 cherry2 inactive | MEP2-GFP pick2 163 | RPL19A-GFP pick2 inactive | CIT2 GFP CP2 inactive | AGP1 GFP CP2 inactive | s288c autofluor inactive | s288c autofl DR inactive | TORC1 bypass gr inactive

Screening data (PubChem)
